The campaign covered roughly 59,000 compounds. About 6,500 (11%) were called active. Not shown: some 15% with an inconclusive outcome. Rule as the data show it: active = max dye-equivalent concentration above about 10 nM; inconclusive = mostly about 1.1 nM to 9.6 nM; inactive = weaker than that. Many of the other results were omitted from the sample, so actives are more common in it than they were.
test: qHTS Assay for Spectroscopic Profiling in A350 Spectral Region; conditions: Compound autofluorescence, 340/450 nm, Alexa 350 dye-equivalents; active compounds read high

| Compound | max dye-equivalent concentration |
| --- | --- |
| CC(=O)N1CSCC1C(=O)O (stereo unspecified) | inactive |
| CC(C)c1nc(-c2ccccn2)no1 | inactive |
| COC(=O)c1[nH]c2ccccc2c1NS(=O)(=O)c1ccc(OC)cc1OC | inactive |
| COCCNC(=O)c1snc2ccc(Cl)cc12 | 46 nM (active) |
| COc1ccc2[nH]c3cc4c(=O)c5cc(OC)ccc5[nH]c4cc3c(=O)c2c1 | inactive |
| O=C(c1ccco1)N1CCC[C@@]2(CCN(c3ccccc3)C2)C1 | inactive |
| CS(=O)(=O)N1CCC[C@@]2(CCN(c3ccncc3)C2)C1 | inactive |
| CCCCc1cc(=O)oc2cc(C)cc(OCc3nn[nH]n3)c12 | 77 nM (active) |
| CCC(=O)Nc1ccc(C(=O)CSc2nnc(CNc3ccc(Cl)cc3)o2)cc1OC | inactive |
| O=C(Nc1cc(N2CCOCC2)ncn1)NC1(C(F)(F)F)Oc2ccc(Cl)cc2O1 (stereo unspecified) | inactive |
| CCOC(=O)N1CCN(C(=O)c2ccc3nc4cc(Cl)ccc4c(=O)n3c2)CC1 | 1300 nM (active) |
| CC1(C)S[C@@H]2[C@@H](NC(=O)[C@@H](N)c3ccccc3)C(=O)N2[C@H]1C(=O)O | 44 nM (active) |
| COc1ccc(OC)c(NC(=O)Cn2c(=O)oc3ccccc32)c1 | inactive |
| COc1ccc(N2CCN(C(c3cc4ccc(C)cc4[nH]c3=O)c3nnnn3C3CCCC3)CC2)cc1 (stereo unspecified) | inactive |
| CC(C)(CNCC(O)c1ccccc1)N1CCOCC1 (stereo unspecified) | inactive |
| CCCN1C2=C(C(=O)CCC2)C(c2ccc(O)c(Br)c2)C2=C1CCCC2=O | 81 nM (active) |
| CN1CCN(C(=O)C2C3C=CC(C3)C2C(=O)O)CC1 (stereo unspecified) | inactive |
| CCCN1CCN(CCCNC(=O)CN2C(=O)COc3ccccc32)CC1 | inactive |
| CC(N)=NCc1cccc(CN)c1 | inactive |
| Cc1cccn2c(=O)c3cc(C(=O)NCc4ccccn4)n(C)c3nc12 | 170 nM (active) |
| CCOc1ccc(-c2nnc3ccc(SC)nn23)cc1 | 12 nM (active) |
| c1ccc(CNc2ncncc2-c2cccnc2)cc1 | inactive |

| Compound | max dye-equivalent concentration |
| --- | --- |
| CCCS(=O)(=O)N1CCN(C(=O)c2cccs2)CC1 | inactive |
| CC1(C)CC(=O)C(C2=NC(C)(C)Cc3ccccc32)=C(O)C1 | inactive |
| Cc1cc(C)nc(-n2nc(C)cc2NC(=O)c2ccc(Br)o2)n1 | inactive |
| CSc1nnc(-c2ccncc2)n1CCCN1CCCC1=O | inactive |
| O=C(Nc1ccc(Cl)cn1)Nc1cccs1 | inactive |
| O=C(CSC1=Nc2ccccc2C2=NC(c3ccccc3)C(=O)N12)NCC1CCCO1 (stereo unspecified) | 590 nM (active) |
| Cc1cc(NC(=O)c2cc(-c3cccs3)on2)nn1Cc1ccc(Cl)cc1 | inactive |
| C=CCn1c(N)c(C(=O)OCC(C)C)c2nc3ccccc3nc21 | 4500 nM (active) |
| Cc1ccc2cccc(O)c2[n+]1[O-] | 16 nM (active) |
| FC(F)(F)c1ccccc1-c1nc(-n2ccnc2)c2ccccc2n1 | inactive |
| O=C(COC(=O)CCC(=O)c1cccs1)NCc1ccco1 | inactive |
| CC(=O)c1ccc(N2C(=NC(=O)C(C)C)SC3CS(=O)(=O)CC32)cc1 (stereo unspecified) | inactive |
| O=C(CSc1nc2ccccc2o1)N1CCN(c2ccc(Cl)cc2)CC1 | inactive |
| CC(=O)c1ccc(NC(=O)N[C@@H](Cc2ccccc2)C(=O)O)cc1 | inactive |
| COc1ccc(CCN(C)CCN2C(=O)c3ccccc3C2=O)cc1OC | inactive |
| O=C1NC(=O)[C@@](Cc2ccccc2)(c2cccnc2)N1 | inactive |
| Cc1ccnc(SCCn2c(Br)nc3c2c(=O)[nH]c(=O)n3C)n1 | inactive |
| Cn1c(=O)[nH]c(=O)c2c1nc(Br)n2CCCCSc1nc2ccccc2o1 | inactive |
| O=C(c1cnccn1)N1CCC2(CCN(Cc3cc(C(F)(F)F)cc(C(F)(F)F)c3)CC2)CC1 | inactive |
| COc1ccc(C2CC(c3ccc(C)cc3)Nc3nc(N)nn32)cc1 (stereo unspecified) | 2800 nM (active) |
| CC(=O)c1cc(C#N)c(SCC(=O)C(C)(C)C)nc1C | inactive |
| CC(=O)c1c(C)n(-c2ccc(N(C)C)cc2)c2ccc(OCC(N)=O)cc12 | inactive |

| Compound | max dye-equivalent concentration |
| --- | --- |
| COc1ccc(OC)c(CNC(=O)C2CCCN(c3nc4ccccc4o3)C2)c1 (stereo unspecified) | inactive |
| COc1cccc(CN2C(=O)CCC2(C)C(=O)NC2CCCCCC2)c1 (stereo unspecified) | inactive |
| Cn1c(/C(C#N)=C2/CCCCCN2)nc2ccccc21 | 23 nM (active) |
| CCOC(=O)c1c(C2CC2)csc1NC(=O)CSCc1c(C)noc1C | inactive |
| CCCn1c(=NC(C)=O)c(C(=O)OCC)cc2c(=O)n3ccccc3nc21 | 4900 nM (active) |
| Cc1ccc(C(=O)OCC(=O)NCc2ccc3c(c2)OCO3)s1 | inactive |
| COc1ccc(C(=O)Cn2nnc(-c3ccc(N4CCOCC4)cc3)n2)cc1OC | inactive |
| COc1ccc(Cn2cccc(NC(=O)Nc3ccc(C#N)cc3)c2=O)cc1 | inactive |
| COc1ccc(NC(=O)N2CC3(CCN(C(=O)c4cccn4C)CC3)C2)cc1 | inactive |
| O=C(Nc1nncs1)c1ccccc1NS(=O)(=O)c1cccs1 | 520 nM (active) |
| O=C(CCC(=O)N1CCN(S(=O)(=O)c2ccccc2)CC1)NC1CCCc2ccccc21 (stereo unspecified) | inactive |
| COCCCNC(=O)C1CC(=O)N(c2ccc(C)cc2)C1 (stereo unspecified) | inactive |
| O=C1Nc2ccccc2C12Nc1ccccc1S2 (stereo unspecified) | inactive |
| O=C(Nc1ccc(S(=O)(=O)N2CCCCC2)cc1)c1cnccn1 | inactive |
| COCCn1c(=O)c(CCc2ccccc2)nc2cnc(N3CCNCC3)nc21 | 60 nM (active) |
| Cc1ccccc1N1C(=O)C2ON(c3ccccc3)C(c3ccncc3)C2C1=O (stereo unspecified) | inactive |
| COc1ccc(-c2cn3ccsc3n2)cc1 | inactive |
| COc1ccc(N2CCN(C3CC(=O)N(c4ccc5c(c4)OCCO5)C3=O)CC2)cc1 (stereo unspecified) | inactive |
| CCc1c(C)nc2ncnn2c1N1CCC(C(=O)NCc2ccc3c(c2)OCO3)CC1 | inactive |
| COC(=O)COc1ccc2oc(=O)cc(C)c2c1 | 28 nM (active) |
| COc1cc(OC)cc(C(=O)Nc2ccc(-c3nc4ccccc4o3)c(O)c2)c1 | 310 nM (active) |
| COc1ccccc1NC(=O)CSc1nc2sc(C)c(C)c2c(=O)n1Cc1ccco1 | inactive |

| Compound | max dye-equivalent concentration |
| --- | --- |
| COc1ccc(-c2ccc(-c3noc(-c4ccncc4)n3)c(OC)n2)cc1 | 24 nM (active) |
| CC(Cc1cccs1)NC(=O)NC1CCCCC1 (stereo unspecified) | inactive |
| CCCCOC(=O)c1[nH]c(C)c(C(=O)OC)c1C | 450 nM (active) |
| Cc1nc(-c2ccc(NC(=O)c3cccs3)cc2)cs1 | 280 nM (active) |
| CCOC(=O)C1CCN(C(=O)c2oc3ccc(S(=O)(=O)N4CCCCCC4)cc3c2C)CC1 | inactive |
| COc1ccccc1Cc1nc(-c2ccc(C)cc2)no1 | 17 nM (active) |
| O=C(NC12CC3CC(CC(C3)C1)C2)N1CCCC(CO)C1 (stereo unspecified) | inactive |
| CC(=O)c1cc(-c2ccccc2)[nH]c1N1CCCC1 | inactive |
| N#Cc1ccccc1-n1c(N)c(C(=O)N2CCCC2)sc1=S | inactive |
| CC(C)c1cc(CN(C)C)c(O)c(C(C)(C)C)c1 | inactive |
| O=C(c1ccc2c(c1)C(=O)N(c1ccc(Cl)cc1)C2=O)N1CCN(c2ccccn2)CC1 | inactive |
| Cc1c(C(=O)N2CCOCC2)[nH]c2ccc(OCc3ccccc3)cc12 | inactive |
| CS(=O)(=O)N(C(=O)NC(=O)NC1CCS(=O)(=O)C1)C1CCCCC1 (stereo unspecified) | inactive |
| CC(C)N1C(=O)C2C(C(=O)NC3CCCCC3)C3C=CC2(O3)C1C(=O)NC1CCCC1 (stereo unspecified) | inactive |
| CS(=O)(=O)N(CC(=O)N1CCN(Cc2ccc3c(c2)OCO3)CC1)c1ccc2c(c1)OCO2 | inactive |
| Cc1nc(N2CCN(c3ncccn3)CC2)c2oc3ccccc3c2n1 | inactive |
| Cc1cc(C)cc(N(C(C)C(=O)Nc2c(C)n(C)n(-c3ccccc3)c2=O)S(C)(=O)=O)c1 (stereo unspecified) | inactive |
| CCOc1ccc(NC(=O)CC2NCCNC2=O)cc1 (stereo unspecified) | inactive |
| Cc1ccc(NC(=O)C2CC(c3ccc(F)cc3)=NO2)cc1 (stereo unspecified) | inactive |
| CC1CCc2sc3nc(N4CCN(CCO)CC4)n4ncnc4c3c2C1 (stereo unspecified) | inactive |
| COCC(=O)N1CCC2(CCCN(c3ccccc3)C2)CC1 | inactive |
| CC(C)NS(=O)(=O)c1ccc(OCC(=O)Nc2ccc3c(c2)OCCO3)cc1 | inactive |

| Compound | max dye-equivalent concentration |
| --- | --- |
| O=C(CSc1nnc(-c2ccncc2)n1C1CCCCC1)Nc1ccccc1 | inactive |
| CCCCOc1ccccc1/C=c1/sc2nc(-c3oc4ccccc4c3C)nn2c1=O | inactive |
| O=C(O)[C@@H](O)Cc1ccccn1 | inactive |
| O=S(=O)(c1cccs1)N1CCN(Cc2ccccc2)CC1 | inactive |
| COc1ccc(-n2c(C)cc(C(=O)CSc3nnc(-c4cccs4)o3)c2C)cc1 | inactive |
| CCOC(=O)c1oc2ccccc2c1NC(=O)c1cccs1 | 21 nM (active) |
| Cc1cc2c(cc1C)NC(c1ccccn1)C1=C(CC(C)(C)CC1=O)N2 (stereo unspecified) | inactive |
| CCCCN(CC)CCCNC(=O)CS(=O)(=O)Cc1nc(-c2cccc(OC)c2)oc1C | inactive |
| Cn1c(SCC(=O)c2cccs2)nnc1-c1ccco1 | inactive |
| CCC(C)n1[nH]c(=O)cc1N (stereo unspecified) | inactive |
| O=C(Oc1ccc2c(c1)CN(Cc1ccccc1)CO2)c1ccccc1 | inactive |
| NC(=O)CSc1oc(-c2cccs2)nc1S(=O)(=O)c1ccccc1 | inactive |
| COc1cc(-c2nnc(Cn3cc(C(F)(F)F)ccc3=O)o2)cc(OC)c1OC | inactive |
| CN1CCN(c2nc3c(c(=O)[nH]c(=O)n3C)n2Cc2cccc3ccccc23)CC1 | inactive |
| COc1ccc(OC)c(-n2cc3c(=O)n(C)c(=O)n(C)c3c2)c1 | inactive |
| Cc1cccc(NC(=O)CSc2nnc(CCCCCNC(=O)OC(C)(C)C)o2)c1C | inactive |
| O=C(NC1CCCCC1)n1c(=O)oc2cc(S(=O)(=O)N3CCCCC3)ccc21 | inactive |
| Cc1ccc2nc(-c3ccc(SCC(=O)Nc4cc(C)on4)nc3)[nH]c2c1 | 30 nM (active) |

From PubChem BioAssay AID590 (National Center for Advancing Translational Sciences (NCATS), 2007)
